Source: PubChem BioAssay (National Center for Advancing Translational Sciences (NCATS))
The list is not random: actives were taken first. Their share in the collection is about 19%.
IL1B secr inh: qHTS for Inhibitors of Inflammasome Signaling: IL-1-beta AlphaLISA Primary Screen. actives 4.7% (n = 360,000). activity change, % at 57.5 µM. AID 743279, 2014. THP-1 LPS/ATP IL-1B secretion, AlphaLISA, 16 h; hits give low values; in the data active means activity change below about -50%; inconclusive means mostly about -30% to -49%
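THP-1 cells pretreated 1 hr with compounds (up to 57.5 uM final), then stimulated with LPS (250 ng/mL final) plus ATP (1.25 mM final); secreted IL-1B measured by AlphaLISA after 16 hr, decreased signal indicating inhibition.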
HT1080 IDH1KD tx: qHTS for induction of synthetic lethality in tumor cells producing 2HG: qHTS for the HT-1080-IDH1KD cell line. HT-1080 IDH1 knockdown viability, ATP luminescence, 48 h. actives 2% (n = 360,000). Potency, µM (doses to about 46.1 µM), for inactives: at the highest dose activity, negative = toxicity, actives largely listed as cytotoxic;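 further: potency means the concentration at half of the fitted maximal effect; 0% = DMSO wells and -100% = cell-free medium wells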
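Knockdown cells (IDH1KD HT-1080) received compounds 2 h after plating at 750 cells/well and were kept 48 h at 37 °C in 5% FBS RPMI. A CellTiter-Glo luminescence read gave % activity for curve fitting.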
DT40 TDP1 no CPT: qHTS for Inhibitors of human tyrosyl-DNA phosphodiesterase 1 (TDP1): qHTS in cells in absence of CPT; DT40 Tdp1-/- hTDP1 cells, no CPT, ATP luminescence, 48 h; Potency, µM (highest dose often 46.2 µM), for inactives: at the highest dose activity change, negative = growth inhibition, most hits filed as inhibitors; actives 15% (n = 420,000); AID 686978, 2013; further: potency means the concentration at half of the fitted maximal effect; nearly all actives have a fitted effect of over 55% in size
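Readout: luminescence from CellTiter-Glo after 30 min in the dark at RT. Cells: DT40 Tdp1-/- with stable hTDP1, 400/well. Exposure: compounds alone, ≥48 hr, 37 °C.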
TDP1 cell CPT: qHTS for Inhibitors of human tyrosyl-DNA phosphodiesterase 1 (TDP1): qHTS in cells in presence of CPT. Potency, µM (titrated, usually from 46.2 µM), for inactives: at the top dose activity change, negative = growth inhibition, actives largely listed as inhibitors. actives 12% (n = 420,000). chicken DT40 Tdp1-/-;hTDP1 cells + 20 nM CPT, ATP luminescence, 48 h; further: potency means the concentration at half of the fitted maximal effect; nearly all actives have a fitted effect of over 55% in size
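Chicken DT40 Tdp1-/- cells complemented with human TDP1, 400 cells/well, exposed to compounds plus 20 nM camptothecin for at least 48 h at 37 C; viability read as ATP content by CellTiter-Glo luminescence.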
HT1080NT lethal: qHTS for induction of synthetic lethality in tumor cells producing 2HG: qHTS for the HT-1080-NT fibrosarcoma cell line; Potency, µM (titrated, usually from 46.1 µM), inactives show at the highest dose activity, negative = less viability, most hits filed as cytotoxic; HT-1080-NT fibrosarcoma viability, CellTiter-Glo ATP luminescence, 48 h; actives 1.6% (n = 360,000); AID 686970, 2013;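 further: NT is the 2HG producing partner of a matched IDH1 knockdown line; potency means the concentration at half of the fitted maximal effect; 0% = DMSO-treated cells and -100% = media-only wells without cells; nearly all actives have a fitted effect of over 55% in size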
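HT-1080-NT; 750 cells/well; 5% FBS RPMI; 48 h compound, 37 degrees C; CellTiter-Glo luminescence; curve fitting and curve-class assignment.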
The depositor's hits bear a star; i = inactive; ? = inconclusive; . = not tested or not shown; [ ] = dose if it differs, or a comment. Unless noted, the call rests on the fitted dose curve; in most records, active means well fitted curve in the direction sought with a large enough effect; inconclusive means small, poorly fitted or top-dose-only effect, or another doubt; inactive means no such curve, though single readings can be large; an effect the other way counts as inactive or inconclusive. Unless noted, on the % scale 0 is the no-effect control and ±100 the full control effect.

SMILES	IL1B secr inh	HT1080 IDH1KD tx	DT40 TDP1 no CPT	TDP1 cell CPT	HT1080NT lethal
CCOC(=O)c1cnn(-c2ccc(C(=O)Nc3ccc(C(C)=O)cc3)cc2)c1N	.	.	-24%	-2%	.
CC(Oc1ccc(Br)cc1Br)C(=O)Nc1cccnc1 (centres undefined)	-2	1%	-13%	-24%	0%
O=C(NC1CC1)c1ccc(Cn2c(SCc3ccccc3F)nc3cccnc32)cc1	.	.	12µM*	21µM*	.
CCC1CN(C(=O)Nc2cc(Cl)c(OC)cc2OC)c2ccccc2O1 (centres undefined)	.	.	-2%	12%	.
C=C(C)CSc1nc2sc3c(c2c(=O)n1-c1ccccc1)CC(C(C)C)OC3 (centres undefined)	.	.	2%	-21%	.
COC(=O)c1c(-c2ccccc2)oc2c1C(OCCO)CCC2 (centres undefined)	24	11%	?	-22%	17%
CC1CCN(C(=O)c2cc3nc(-c4ccccc4)cc(-c4ccccc4)n3n2)CC1	-55*	1%	29µM*	16µM*	-5%
Cc1cccc(-n2c(=O)cc(N3CCN(c4ccc(F)cc4)CC3)[nH]c2=O)c1	14	1%	18µM*	?	0%
CCOC(=O)C1=C(C)N=c2s/c(=C/c3ccc(OCC(=O)O)c(OC)c3)c(=O)n2C1c1ccc(Cl)cc1 (centres undefined)	-16	-25%	?	3%	-28%
C=CCN(CC=C)CCOc1ccccc1F	2	26%	-2%	-11%	23%
CCOC(=O)Cn1c(-c2cccnc2Cl)nc2cc(Cl)c(Cl)cc21	1	-28%	-10%	-18%	-13%
CC1=Nc2cc(C(=O)NCCc3ccc(Cl)cc3)ccc2Sc2ccc(C)cc21	.	.	6.5µM*	6.5µM*	.
COc1ccc(C(=O)NCCc2cc3ccc(C)c(C)c3[nH]c2=O)cc1OC	1	4%	?	?	-1%
Cc1ccccc1NC(=O)Nc1nc(CN)cs1	14	?	23µM*	16µM*	-13%
Cc1ccc(OCC(=O)Nc2nonc2-c2ccc(Br)cc2)cc1	.	.	-18%	-6%	.
Cc1ccc(NC(=S)NCc2ccc3c(c2)cc(C)n3C)c(C)c1	-2	9%	23µM*	23µM*	1%
O=C(NC(=S)Nc1nc2ccccc2s1)c1cccs1	21	-1%	18µM*	16µM*	-1%
O=C(CCCl)Nc1nnc(SCC(=O)NC2CCCC2)s1	-88*	29µM*	3.3µM*	3.3µM*	15µM*
COCCNC(=O)c1onc(CSc2cc(C)cc(C)c2)c1C(=O)NCCOC	-3	8%	-29%	-3%	12%
Cc1ccccc1-c1nc(CS(=O)(=O)CC(=O)Nc2c(C)cccc2C)c(C)o1	.	.	18µM*	?	.
Cc1cccc(OCCCCc2c(C)n[nH]c2C)c1C	-10	?	?	12µM*	?
COC(=O)Cc1ccc(NC(=S)NCCSc2ccc(Cl)cc2)cc1	-57*	-12%	21µM*	?	3%
CC(O)(c1cccnc1)c1nc(-c2ccc(F)c(Cl)c2)cs1 (centres undefined)	22	?	?	?	?
O=C1C2C3c4ccccc4C(c4ccccc43)C2C(=O)N1Cc1cccnc1 (centres undefined)	-2	0%	18µM*	?	-3%
CC(=O)Nc1cccc(OCC(O)Cn2cnc3ccccc32)c1 (centres undefined)	22	-1%	-4%	-15%	0%
SMILES	IL1B secr inh	HT1080 IDH1KD tx	DT40 TDP1 no CPT	TDP1 cell CPT	HT1080NT lethal
CCCCc1ccc(S(=O)(=O)N/N=C(/C)c2ccncc2)cc1	i	6%	?	16µM*	?
COCCNC(=O)c1cc(-c2ccc(-c3ccccc3)cc2)nc2ccccc12	-66*	?	5.2µM*	12µM*	?
CC(C)(C)c1cc(C(=O)NN)n(Cc2ccc(F)cc2)n1	44	-2%	-18%	-20%	-2%
COc1ccc(NS(=O)(=O)c2cc(NC(=O)C3=NN(c4ccccc4)C(=O)CC3)ccc2C)cc1	8	-27%	-27%	?	-2%
Oc1ccc(C[C@@H](CN2CCCC2CN2C(=S)NC[C@@H]2Cc2ccccc2)N2C[C@H](Cc3ccccc3)N(CC3CCCCC3)C2=S)cc1 (some centres undefined)	-8	8%	21µM*	15µM*	1%
COc1cc2c(cc1OC)-c1cc(Nc3ccccc3C)nc(=O)n1CC2	-13	-5%	-7%	-6%	-2%
COc1cc(NC(=O)Cn2c(=O)n(Cc3ccccc3Cl)c(=O)c3cc(OC)c(OC)cc32)cc(OC)c1	.	.	-29%	-25%	.
O=[N+]([O-])c1ccc(-[n+]2nc(-c3ccccc3)nn2-c2ccccc2)cc1	-23	-9%	-17%	-1%	-3%
CN(C)CCNC(=O)Cn1ccc2cc(S(=O)(=O)N3CCCCCC3)ccc21	-22	-9%	?	-13%	-11%
COc1ccc(CNc2nc3ccccc3n2C)c(OC)c1	?	-25%	16µM*	?	-28%
CCOc1ncccc1C(=O)NCCc1ccc(Cl)cc1	-14	-6%	?	?	-2%
CCc1ccc(NC(=O)CSc2nc3ccccc3nc2Cc2ccc(C)cc2)cc1	.	.	16µM*	?	.
CCn1c(-c2ccccc2)c(C(=O)CCl)c2ccccc21	-108*	21µM*	2.6µM*	3.7µM*	?
COC(=O)c1ccc(-n2c(/C=C\c3cccc(Br)c3)nc3ccccc3c2=O)cc1	.	.	2.9µM*	5.2µM*	.
Cc1c(Cl)cccc1-n1ncc(C(=O)NC2CCCC2)c1C1CCN(C(=O)OC(C)(C)C)CC1	.	.	21µM*	?	.
CCOc1ncccc1C(=O)Nc1ccc(Cl)c(S(=O)(=O)N2CCCC2)c1	5	12%	21µM*	21µM*	-1%
COc1cccc(N2C(=O)N(Cc3ccc(C#N)cc3)c3ccccc3S2(=O)=O)c1	.	.	-30%	5%	.
CCOc1ccc(N(C)c2ccc(/C=C3/SC(=S)NC3=O)cc2)cc1	21	?	16µM*	?	?
CCOC(=O)c1ccc(N2C(=O)c3n[nH]c(-c4cccs4)c3C2c2ccc(OCC)cc2)cc1 (centres undefined)	.	.	12µM*	29µM*	.
COc1ccc(CNC(=O)c2cccc(-n3cnc4cccnc43)c2C)cc1	.	.	-16%	-29%	.
C=CCNC1=C(Cl)C(=O)N(Cc2ccccc2)C1=O	?	-9%	-16%	2%	-2%
CN(CC(=O)N1CCCC1)S(=O)(=O)c1ccc2ccccc2c1	-24	3%	21µM*	?	2%
Cc1cc(C(=O)COC(=O)Cc2n[nH]c(=O)c3ccccc23)c(C)n1-c1cccc(C(F)(F)F)c1	-12	-1%	16µM*	?	3%
COc1ccc(-n2c(=O)cnc3cnc(N(C)C)nc32)cc1	.	.	?	23µM*	.
